Data as given in PubChem BioAssay (EPA / NIEHS).
“And” between values parts separate entries of the source, which are not always exact repeats. Identical values can stand only once. Results filed as inconclusive are left out. A structure can be active in one record and inactive in another. The source made the active and inactive calls. How the source made its calls, unless noted: active means hit-call score of the fitted dose curve at least 0.9, where 1 is the maximum; inconclusive means response in the unintended direction; inactive means score below 0.9.

How the values were obtained:
[1] = Tanguay_ZF_120hpf_MORT_legacy: (Legacy) Oregon State University Tanguay Lab 120 Hour Post-fertilization zebrafish Assay for Mortality (AID 2283633)
Method in brief: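 Dechorionated Tropical 5D wild-type zebrafish embryos, one per well from 6 hpf, were statically exposed at 28C in the dark until 120 hpf (0.64% DMSO final). Mortality was scored as present/absent by brightfield microscopy, fitted positively versus DMSO.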

[2] = Tanguay_ZF_120hpf_YSE_legacy: (Legacy) Oregon State University Tanguay Lab 120 Hour Post-fertilization zebrafish Assay for Yolk Sac Edema (AID 2283634);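 on AC50: actives raise the incidence of yolk sac edema above the DMSO baseline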
Method in brief: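 Tropical 5D wild-type embryos, dechorionated with pronase at 4 hpf, were exposed singly from 6 hpf to 120 hpf under static, sealed, dark conditions at 28C with 0.64% DMSO final. Yolk sac edema was scored present/absent by brightfield microscopy.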

[3] = Tanguay_ZF_120hpf_AXIS_legacy: (Legacy) Oregon State University Tanguay Lab 120 Hour Post-fertilization zebrafish Assay for Body Axis Malformation (AID 2283635)
Method in brief: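 Tropical 5D wild-type zebrafish embryos, dechorionated with pronase at 4 hpf, were placed singly in wells at 6 hpf and exposed statically to test chemical (0.64% DMSO final) at 28C until 120 hpf, then scored by brightfield for body axis defects.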

[4] = Tanguay_ZF_120hpf_EYE_legacy: (Legacy) Oregon State University Tanguay Lab 120 Hour Post-fertilization zebrafish Assay for Eye Malformation (AID 2283636);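 further: binary presence or absence of eye malformation scored by brightfield in 120 hpf larvae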
Method in brief: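 Binary brightfield scoring of eye defects at 120 hpf after static exposure from 6 hpf of single pronase-dechorionated wild-type embryos (28C, 0.64% DMSO). Non-mortality endpoints omitted where embryos died; fit vs DMSO.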

[5] = Tanguay_ZF_120hpf_SNOU_legacy: (Legacy) Oregon State University Tanguay Lab 120 Hour Post-fertilization zebrafish Assay for Snout Malformation (AID 2283637)
Method in brief: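 Binary snout-malformation call at 120 hpf in wild-type 5D embryos, chorion removed by pronase, under static exposure from 6 hpf at 28C (0.64% DMSO). Embryos dying by 24 or 120 hpf excluded.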

[6] = Tanguay_ZF_120hpf_JAW_legacy: (Legacy) Oregon State University Tanguay Lab 120 Hour Post-fertilization zebrafish Assay for Jaw Malformation (AID 2283638);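 on AC50: active means more embryos with jaw malformation than DMSO controls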
Method in brief: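 Tropical 5D wild-type embryos, dechorionated with pronase at 4 hpf, were placed singly per well at 6 hpf and statically exposed at 28C until 120 hpf (0.64% DMSO final). Jaw malformation scored as present/absent by brightfield microscopy at 120 hpf, analyzed relative to DMSO.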

[7] = Tanguay_ZF_120hpf_OTIC_legacy: (Legacy) Oregon State University Tanguay Lab 120 Hour Post-fertilization zebrafish Assay for Otic Vesicle Malformation (AID 2283639)
Method in brief: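 Brightfield scoring at 120 hpf, binary present/absent; DMSO negative control, 5uM trimethyltin chloride positive control. Static exposure at 28C, final DMSO 0.64% (vol/vol). Dead embryos not scored for malformation.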

[8] = Tanguay_ZF_120hpf_PE_legacy: (Legacy) Oregon State University Tanguay Lab 120 Hour Post-fertilization zebrafish Assay for Pericardial Edema (AID 2283640);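 on AC50: potency for increased incidence of pericardial edema versus DMSO baseline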
Method in brief: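 Tropical 5D wild-type zebrafish embryos were exposed statically to 120 hpf at 28C, sealed and foil-covered, in 0.64% DMSO final. Pericardial edema was scored present/absent by brightfield microscopy; dead embryos were not scored.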

[9] = Tanguay_ZF_120hpf_BRAI_legacy: (Legacy) Oregon State University Tanguay Lab 120 Hour Post-fertilization zebrafish Assay for Brain Malformation (AID 2283641)
Method in brief: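 Tropical 5D wild-type zebrafish embryos were exposed statically in sealed, foil-covered plates at 28C until 120 hpf, with 0.64% (vol/vol) final DMSO. Brain malformation was scored present/absent by brightfield microscopy, relative to DMSO baseline.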

[10] = Tanguay_ZF_120hpf_PIG_legacy: (Legacy) Oregon State University Tanguay Lab 120 Hour Post-fertilization zebrafish Assay for Pigmentation Malformation (AID 2283650)
Method in brief: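 Pigment malformation recorded as a binary call at 120 hpf in zebrafish (Tropical 5D) exposed singly from 6 hpf after pronase dechorionation. Static, sealed, 28C exposure, 0.64% DMSO; mortality excludes scoring; positive-direction fit against DMSO.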

[11] = Tanguay_ZF_120hpf_CIRC_legacy: (Legacy) Oregon State University Tanguay Lab 120 Hour Post-fertilization zebrafish Assay for Circulatory Malformation (AID 2283651)
Method in brief: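 Static exposure, 6–120 hpf, 28C, sealed and dark; one dechorionated 5D embryo/well; DMSO 0.64% v/v final. Binary circulation endpoint by brightfield; dead embryos not scored.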

[12] = TOX21_p53_BLA_p4_viability: Viability Assessment in the Tox21 HCT-116 p53 Agonism Beta-lactamase Assay, Phase 4 (AID 2283597);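 further: hits lower the luminescence signal meaning cytotoxicity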
Method in brief: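 Cytotoxicity was inferred from loss of CellTiter-Glo luminescence. HCT116 cells had been dosed with compounds after 5 h plating, incubated 16 h at 37C and 5% CO2, and exposed to the CCF4-AM substrate for 2 h.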

[13] = molecular target: Cellular tumor antigen p53 (Homo sapiens) (UniProt P04637); experiment: TOX21_p53_BLA_p5_ratio: Tox21 HCT-116 p53 Agonism Beta-lactamase Assay, Ratio, Phase 5 (AID 2283599)
Cellular tumor antigen p53 (Homo sapiens), sequence (P04637 whole entry, looked up): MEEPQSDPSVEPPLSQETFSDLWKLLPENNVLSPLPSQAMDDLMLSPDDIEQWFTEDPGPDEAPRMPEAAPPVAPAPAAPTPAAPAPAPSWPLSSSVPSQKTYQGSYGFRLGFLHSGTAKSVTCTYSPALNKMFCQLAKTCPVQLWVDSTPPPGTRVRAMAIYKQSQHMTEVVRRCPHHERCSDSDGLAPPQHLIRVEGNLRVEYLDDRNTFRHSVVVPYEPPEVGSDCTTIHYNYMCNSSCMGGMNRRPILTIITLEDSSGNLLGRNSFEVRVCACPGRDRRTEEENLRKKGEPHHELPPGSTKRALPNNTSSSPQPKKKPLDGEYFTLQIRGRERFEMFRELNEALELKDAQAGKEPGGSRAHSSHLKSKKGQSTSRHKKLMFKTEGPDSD
Method in brief: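 Beta-lactamase reporter ratio (blue 460 nm over green 530 nm, 405 nm excitation) after 2 h CCF4-AM loading, in HCT-116 cells exposed 16 h at 37 C to compounds pinned at 217-fold dilution. Increases relative to DMSO baseline scored.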

[14] = molecular target: Cellular tumor antigen p53 (Homo sapiens) (UniProt P04637); experiment: TOX21_p53_BLA_p4_ratio: Tox21 HCT-116 p53 Agonism Beta-lactamase Assay, Ratio, Phase 4 (AID 2283601)
Method in brief: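 Signal is the blue/green (460nm/530nm) ratio of cleaved versus uncleaved CCF4-AM substrate, read after 2 h substrate loading. Cells were HCT116 carrying the p53-responsive beta-lactamase reporter, dosed 16 h at 37C, 5% CO2; CellTiter-Glo measured in parallel.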

[15] = Tanguay_ZF_120hpf_SOMI_legacy: (Legacy) Oregon State University Tanguay Lab 120 Hour Post-fertilization zebrafish Assay for Somite Malformation (AID 2283647)
Method in brief: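 Tropical 5D wild-type zebrafish embryos, dechorionated with pronase at 4 hpf, were placed singly at 6 hpf and statically exposed until 120 hpf at 28C in 0.64% DMSO. Somite malformation was scored present/absent by brightfield microscopy versus DMSO.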

[16] = Tanguay_ZF_120hpf_PFIN_legacy: (Legacy) Oregon State University Tanguay Lab 120 Hour Post-fertilization zebrafish Assay for Pectoral Fin Malformation (AID 2283648);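 further: each larva judged yes or no for fin defect by brightfield with dead larvae skipped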
Method in brief: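 Pectoral fin malformation was recorded as a binary endpoint at 120 hpf in wild-type Tropical 5D larvae, which had been dechorionated and exposed statically from 6 hpf at 28C in 0.64% DMSO. Dead embryos were excluded.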

[17] = Tanguay_ZF_120hpf_CFIN_legacy: (Legacy) Oregon State University Tanguay Lab 120 Hour Post-fertilization zebrafish Assay for Caudal Fin Malformation (AID 2283649)
Method in brief: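 Tropical 5D wild-type embryos, dechorionated with pronase at 4 hpf, were placed singly in wells at 6 hpf and statically exposed to compound at 28C until 120 hpf (0.64% DMSO). Caudal fin malformation was scored present/absent by brightfield microscopy.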

[18] = TOX21_p53_BLA_p5_viability: Viability Assessment in the Tox21 HCT-116 p53 Agonism Beta-lactamase Assay, Phase 5 (AID 2283600)
Method in brief: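 Luciferase-coupled ATP quantitation of cells treated for 16 h (37C, 5% CO2) with test chemicals delivered in DMSO via a 217-fold dilution; 4000 cells/well; reagent incubated 30 min at room temperature before luminescence reading.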

[19] = read-out: kallikrein-3 (KLK3), KLK3 (gene 354); experiment: LTEA_HepaRG_KLK3: Life Technologies and Expression Analysis (LTEA) Assay for kallikrein-3 (KLK3) using HepaRG (AID 2283652; active means hit-call score of the fitted dose curve at least 0.9, where 1 is the maximum; inactive means score below 0.9); conditions: mRNA level, 48 h; actives raise or lower the signal
Method in brief: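 KLK3 transcript levels were measured by TaqMan qRT-PCR with normalisation to three housekeeping genes. HepaRG cultures received chemicals for 48 h at up to 100 uM (half-log, 8 points, 0.5% DMSO vehicle), fitted in both directions against DMSO.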

[20] = molecular target: Cellular tumor antigen p53 (Homo sapiens) (UniProt P04637); experiment: TOX21_p53_BLA_p3_ratio: Tox21 HCT-116 p53 Agonism Beta-lactamase Assay, Ratio, Phase 3 (AID 2283596)
Method in brief: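 Cells were seeded at 4000/well, rested 5 h at 37C, then dosed with DMSO compound solutions (217-fold dilution) for 16 h. CCF4-AM substrate was loaded for 2 h at room temperature, and the 460/530 nm emission ratio was fitted for gain of signal versus DMSO.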

Measured: AC50

N=C(N)c1ccc(OCCCCCOc2ccc(C(=N)N)cc2)cc1
inactive: [1] | [2] | [3] | [4] | [5] | [6] | [7] | [8] | [9] | [10] | [11]

CC(C)(C)C1CCCCC1O (stereo not drawn)
inactive: [12] | [13] | [14]

CCCCCCCCCCCCOS(=O)(=O)O
not listed: [12] | [13] | [14] | [18] | [19] | [20]
inactive: all other assays above

Oc1c(Cl)cc(Cl)cc1Sc1cc(Cl)cc(Cl)c1O
active: [18] 82 µM and 85.7 µM
inactive: [18]

OCC(CO)(CBr)CBr
not listed: [12] | [13] | [14] | [18] | [19] | [20]
inactive: all other assays above

CC(=O)Nc1ccc(O)cc1
not listed: [12] | [13] | [14] | [18] | [19] | [20]
inactive: all other assays above

CCCCC=O
inactive: [1] | [3] | [15] | [16] | [11] | [19]
active: [2] 45.3 µM | [4] 38.4 µM | [5] 44.9 µM | [6] 38.8 µM | [8] 42.9 µM | [9] 54.8 µM

CCCC=O
inactive: [12] | [13] | [18]

CC(C)(C)c1ccc(CCC=O)cc1
inactive: [20] | [13] | [14]

CN(Cc1cnc2nc(N)nc(N)c2n1)c1ccc(C(=O)N[C@@H](CCC(=O)O)C(=O)O)cc1
not listed: [7] | [12] | [13] | [14] | [18] | [19] | [20]
inactive: all other assays above

CCN(CC)CC
inactive: [13] | [18] | [14]

c1ccc(CNc2ncnc3c2ncn3C2CCCCO2)cc1 (stereo not drawn)
inactive: [12] | [18]

Cc1ccc(S(=O)(=O)O)cc1
inactive: [12] | [18]

CCC1CO1 (stereo not drawn)
inactive: [18] | [14]

CC(C)C=O
inactive: [12] | [13] | [18] | [14]

CS(=O)(=O)c1ccc([C@@H](CC2CCCC2)C(=O)Nc2cnccn2)cc1Cl
not listed: [9] | [12] | [13] | [14] | [15] | [18] | [19] | [20]
inactive: all other assays above

NCCN
inactive: [20] | [13] | [18] | [14]

CCCCCCCCCCCCCCC
not listed: [10] | [12] | [13] | [14] | [18] | [19] | [20]
inactive: all other assays above

CCC(C)c1ccccc1O (stereo not drawn)
not listed: [11] | [12] | [13] | [14] | [18] | [19] | [20]
inactive: all other assays above

Clc1ccc(Nc2nnc(Cc3ccncc3)c3ccccc23)cc1
inactive: [20] | [13] | [14]

O=C1NS(=O)(=O)c2ccccc21
not listed: [9] | [12] | [13] | [14] | [18] | [19] | [20]
inactive: all other assays above

CC(C)(O)C(=O)c1ccccc1
inactive: [18]

CCCCC(CC)C(=O)O (stereo not drawn)
inactive: [1] | [2] | [3] | [5] | [6] | [7] | [8] | [9] | [16] | [10]

Cc1[nH]nc2c1N=C(c1ccccc1Cl)c1cc([N+](=O)[O-])ccc1N2
not listed: [4] | [12] | [13] | [14] | [18] | [19] | [20]
inactive: all other assays above

OCC1CCC(CO)CC1 (stereo not drawn)
inactive: [12] | [13] | [18] | [14]
